# Screens (PubChem)
# A selection follows.
# aSyn UTR act: Activators working through SNCA 5'UTR binding (MLPCN) | alpha-synuclein 5'UTR reporter, activators screen | activity score, % (tested at 7.5 µM), hits read low | hit rate 7.1% among 300,000 | AID 1814; in the data active = activity score below about -60%
# Active calls of the source: *.
SMILES,aSyn UTR act
CCC(=O)n1nc(-c2ccc(OC)cc2)nc1SC,-92*
CC(=O)c1coc2c1cc(O)c1ccccc12,-83*
CN(C)C(CNC(=O)c1ccc(C2SCCS2)cc1)c1ccccc1 (stereo not given),-100*
O=C1C2C3C=CC(C4CC34)C2C(=O)N1/N=C/c1ccc([N+](=O)[O-])s1 (stereo not given),-85*
CC(C)c1ccc(/C=N/NC(=O)C2CCCC2)cc1,-171*
CC1CCC/C(=C\Nc2ccc(C(=O)O)cc2)C1=O (stereo not given),-121*
Cc1nc2ccc(NC(=S)NCc3ccccc3)cc2nc1C,-80*
O=C(Nc1ccc2c(c1)OCCO2)C(=S)NCc1ccccc1,-96*
CCC(CC)C(=O)Nc1cccc(C(=O)Nc2ccc3c(c2)OCO3)c1,-121*
Cc1csc(NC(=O)c2ccoc2C)n1,-191*
COc1ccc2cc(C(=O)/C=C/c3cc(OC)c(O)c(OC)c3)ccc2c1,-71*
O=C(/C=C/Nc1ccc(F)c(F)c1)c1ccc(Br)cc1,-192*
C/C(=N\NC(=O)c1c(C)nc2ccccn12)c1ccc(C(C)(C)C)cc1,-98*
COC(=O)c1ccc(/C=N\N2CCN(c3ccccc3)CC2)cc1,-127*
O=C(Nc1ccc2cccnc2c1)c1ccc(Br)cc1,-65*
CCN(CC)c1ccc(C(=O)OCc2cc(=O)oc3cc(O)ccc23)cc1,117
COc1cc(-c2noc(C)c2/C=C/c2ccc(OC(C)=O)cc2)cc(OC)c1OC,95
CCOC(=O)c1nn(-c2ccc(C)cc2)cc1O,-62*
CCOC(=O)c1cccc(NC(=O)c2cc3ccccc3o2)c1,-110*
CC(=O)Nc1ccc(NC(=S)NC(=O)c2cc3ccccc3o2)cc1,-71*
Cc1cccc(N=c2c([N+](=O)[O-])nn(-c3ccc(Cl)cc3)n2O)c1,-68*
CC(=O)C1CCCN(C(=O)c2ccc3oc(CCc4ccccc4)nc3c2)C1 (stereo not given),-94*
O=C(Nc1ccccn1)c1cc2ccccc2cc1O,-104*
O=S(=O)(Cc1cc(-c2ccc(Cl)cc2)no1)c1ccccc1,-173*
COc1ccc(Cn2c(C3CC3)nc3ccc(NC(=O)c4cccnc4)cc3c2=O)cc1,-176*
SMILES,aSyn UTR act
CCN(CC)Cc1c(C(=O)N/N=C/c2ccc(OCc3ccccc3C)cc2)nnn1-c1nonc1N,-87*
CCCCN=C1NN=C(c2ccc(C)c(C)c2)CS1,-162*
CCOC(=O)c1c(NC(=S)N2CCN(C)CC2)sc2c1CCN(C(=O)OCC)C2,-63*
CS(=O)(=O)N(CC(=O)NCc1ccncc1)c1ccc(Cl)c(Cl)c1,-89*
Cc1c(C(C)(C)C)sc(=NC(=O)c2ccccc2O)n1C,-125*
Cc1nonc1C1CCCN1C(=O)c1cc(COc2ccc(F)cc2F)on1 (stereo not given),-126*
Fc1cccc(Cl)c1CN1CCN(c2nc3ccccc3s2)CC1,-198*
COc1ccccc1-c1c(C(F)(F)F)oc2cc(OS(C)(=O)=O)ccc2c1=O,-101*
FC(F)(F)c1cnc(-c2cnc(-c3ccncc3)nc2)c(Cl)c1,-109*
C=CCSc1nnc(-c2ccc(Cl)cc2Cl)o1,-78*
CC(C)CCn1cnc2c(cnn2-c2ccc(F)cc2)c1=O,-83*
CC1CCCCN1S(=O)(=O)c1ccc(C(=O)Nc2sccc2C(N)=O)cc1 (stereo not given),-106*
O=C(N/N=C/c1ccc2cccnc2c1)c1nc2ccccc2c(=O)[nH]1,-83*
O=C(NC1CCCCC1)c1cc(-c2cccs2)on1,-161*
O=C(Nc1nnc(CCc2ccccc2)s1)c1cccc(F)c1,-103*
CC(C)(O)C(=O)N=Nc1c(O)[nH]c2ccccc12,-96*
COc1ccccc1/C=C1\SC(=O)N(CCC(=O)NNC(=O)c2ccccc2Cl)C1=O,-74*
COc1ccc2sc3c(=O)[nH]c4ccccc4c3c2c1,63
CSc1nc(-c2ccccc2)cn1-c1ccc(NC(C)=O)cc1,-106*
Cc1ccc(SCC(=O)Nc2ccc(-c3nnc(-c4ccco4)o3)cc2)cc1,-106*
Nc1nc(NC(=O)c2ccco2)nn1-c1ccccc1,-66*
O=c1c2ccccc2nnn1CSc1nnc(-c2ccco2)o1,-131*
Cc1cccc2c1cnn2C(=O)Nc1ccc(Br)cc1F,-156*
O=C(NNC(=O)c1ccccc1F)c1cccc(-n2cccc2)c1,-74*
O=C(/C=C/c1ccccc1)NC(=S)Nc1ccc(N2CCOCC2)cc1,-79*
SMILES,aSyn UTR act
CN(c1cccc(NC(=O)c2ccc(C(C)(C)C)cc2)c1)S(C)(=O)=O,-174*
C=CCn1c(-c2ccccc2)c[nH]c1=S,-120*
COc1ccc(-c2nc(-c3cccc(C)c3)no2)cc1OC,-200*
O=C(CNC(=O)c1ccccc1O)N/N=C/c1cc(Br)ccc1OC(=O)/C=C/c1ccco1,68
COc1ccc(NC(=O)Nc2ccc3nonc3c2)cc1,-150*
c1ccc(C2CCC3(CC2)Oc2ccccc2C2CC(c4cccnc4)=NN23)cc1 (stereo not given),-86*
COc1ccc(C(=O)C(OC(=O)c2ccccc2Cl)c2ccccc2)cc1 (stereo not given),-104*
CCn1nnnc1SCC(=O)c1ccc(C)cc1,-66*
O=C1c2ccccc2C(=O)N1CCCOc1ccccc1,-62*
Cc1cccc(NC(=O)c2cc3ccccc3o2)c1,-272*
CCCCCCn1c2c(c(=N)c3c1CCC3)CCC2,67
O=S(=O)(c1ccc(Cl)c(Cl)c1)c1snnc1-c1ccccc1,118
O=C(Nc1ccc(NC(=O)C2CCCCC2)nc1)c1ccco1,-101*
O=C(Nc1ccc(F)cc1F)c1ccc2ncsc2c1,-120*
CN1CCN(c2ccc(NC(=O)c3ccc(-c4cccc([N+](=O)[O-])c4)o3)cc2)CC1,-208*
CN(Cc1nccn1C)C(=O)c1ccc2nc(Cc3ccccc3F)oc2c1,-126*
COC(=O)c1ccccc1NC(=O)CC(=O)Nc1ccccc1C(=O)OC,-64*
O=C(CN1CC(=O)Oc2ccccc21)NCc1ccco1,-97*
CC(=O)Nc1ccc(-c2nc3cc(Cl)ccc3o2)cc1,-73*
COc1ccc(-n2ncc3c(Nc4cccc(C)c4)ncnc32)cc1,-202*
COC(=O)c1ccc(N=NN2CCCCCC2)cc1,-134*
O=[N+]([O-])c1ccc(-c2ccc(/C=N/O)o2)cc1,-95*
N=c1oc2ccccc2cc1C(=O)Nc1cccc(F)c1,-122*
Cc1ccccc1OCCOc1cccc(/C=N/NC(=O)Cc2nnc(N)s2)c1,-84*
c1ccc(Oc2cc(-c3ccccc3)ncn2)cc1,-124*
SMILES,aSyn UTR act
Cc1ccc(NC(=O)c2cc(C)on2)cc1,-96*
Cc1ccc(-c2nn3c(C)nnc3s2)cc1NC(=O)c1cccs1,-64*
Cc1ccc(-c2csc3nc(C)n(N)c(=O)c23)o1,-130*
CCCNC(=O)c1ccc(N2CCC3(CC2)CC(c2ccccc2)=NO3)c(NC(=O)c2ccccc2)c1,59
CCc1nc2ccc(C(=O)NCCc3ccco3)cc2nc1CC,-63*
Cc1c(NS(C)(=O)=O)cccc1-c1nc2cccnc2s1,-64*
N/C(=N\c1nc2ccccc2o1)NC(=O)c1ccccc1F,-198*
O=C(c1ccc(Cl)cc1)C(CN1CCCC1)c1ccccc1 (stereo not given),-155*
CC(=O)N1CCN(c2ccc(NC(=O)c3cccc(C)c3)cc2)CC1,-73*
COc1ccc(-c2nnc3c4ccccc4c(C)nn23)cc1,-206*
CCOC(=O)c1ccc2nc(NC(C)=O)sc2c1,-126*
O=C1C(C=NCCCN2CCCC2=O)=C(O)c2ccccc21,-113*
COc1ccc(NC2=Nc3ccccc3CC2)cc1,-137*
Cc1ccc2c(C)c(C(=O)Nc3cccnc3)oc2c1,-201*
COc1ccc(/C=C2\CN(Cc3ccccc3)C/C(=C\c3ccc(OC)c(O)c3)C2=O)cc1O,107
